Data taken from PubChem BioAssay AID1259370 (Center for Chemical Genomics, University of Michigan, 2018).
Hit rate of the full screen: of about 94,000 compounds, about 680 (0.72%) were called active. The sample as a whole holds a higher share of actives than the screen did. Unmarked numbers belong to inactive results. No stated cut-off is given here; in the data, active means z-score above about 3.2; inactive means the rest.

Biological target: M-phase inducer phosphatase 2 (Homo sapiens) + Cyclin-dependent kinase 2 (Homo sapiens) + Cyclin-A2 (Homo sapiens) (UniProt P30305+P24941+P20248)
Assay: primary biochemical HTRF screen for blockers of M-phase inducer phosphatase 2 binding to CDK2/cyclin A (AID 1259370)
Conditions: HTRF CDC25B-CDK2/CyclinA binding, anti-His/anti-Flag; active compounds read high

Q: `C#CCSc1nc2c(c(=O)[nH]1)C(c1ccc(O)c(O)c1)CC(=O)N2` (stereo not given) was tested. Which z-score did it give?
A: 19 (active)

Q: How did the z-score turn out when `CCCCCCn1c(C2CCCO2)nc2ccccc21` (stereo not given) was run?
A: -2.17

Q: With `Cc1cc(=O)nc2c3ccccc3n(CC(=O)NC3CCC(C)CC3)n12` (stereo not given) as the compound, how does the z-score read?
A: -1.08

Q: With `COc1ccccc1-c1nc(SCC(=O)c2ccc(Br)cc2)n[nH]1` as the compound, how does the z-score read?
A: -0.98

Q: How did the z-score turn out when `Cc1nc(N2CCCCC2)cc(N2CCN(S(=O)(=O)c3ccc(F)cc3)CC2)n1` was run?
A: -1.52

Q: `COc1ccc(C(=O)Oc2ccc3c(c2)oc(=O)c2ccccc23)cc1` was tested. Which z-score did it give?
A: -0.65

Q: Which z-score does the source give for `O=C(C(=O)N1CCc2ccccc2C1)c1c[nH]c2ccccc12` here?
A: 10.4 (active)

Q: With `Cc1ccc2nc(C3=C(O)CN(c4cc(Cl)ccc4C)C3=N)[nH]c2c1` as the compound, how does the z-score read?
A: -2.12

Q: With `O=S(=O)(NCc1ccccc1)c1ccc(-c2ccc(S(=O)(=O)NCc3ccccc3)cc2)cc1` as the compound, how does the z-score read?
A: -0.47

Q: For `COc1ccc(S(=O)(=O)N(C(=O)c2ccncc2)c2ccc3oc(=O)sc3c2)cc1OC`, which z-score is on record?
A: -3.46

Q: Which z-score does the source give for `O=C(c1cccnc1)N(c1ccc2oc(=O)sc2c1)S(=O)(=O)c1ccccc1` here?
A: -1.85

Q: Which z-score does the source give for `Cc1cccc2c1Oc1nc(-c3ccccc3O)[nH]c(=O)c1C2` here?
A: -0.22

Q: With `O=C1c2cccnc2C(=O)N1c1ccc(-c2nc3ccccc3o2)cc1` as the compound, how does the z-score read?
A: 1.03

Q: For `CCOC(=O)N1CCN(S(=O)(=O)c2ccc(-n3cnnn3)cc2)CC1`, which z-score is on record?
A: -0.58

Q: For `CCCc1nc(C)cc(N2CCOCC2)n1`, which z-score is on record?
A: -1.62

Q: For `O=C(Nc1ccc(F)cc1)N1CCC(n2c(=O)[nH]c3ccccc32)CC1`, which z-score is on record?
A: -3.87

Q: For `COc1ccccc1N1C(=O)C2C(c3ccccc3C)OC3(C(=O)c4ccccc4C3=O)C2C1=O` (stereo not given), which z-score is on record?
A: 0.1

Q: For `Cn1c(=O)c2c(-c3cccc(Br)c3)n(C(CO)(CO)CO)cc2n(C)c1=O`, which z-score is on record?
A: 0.09

Q: `Cc1ccc(CNc2n[nH]c(-c3ccco3)n2)cc1` was tested. Which z-score did it give?
A: -1.84

Q: For `COC(=O)C1=C(C)NC2=C(C(=O)c3ccccc32)C1c1ccc(OC)cc1` (stereo not given), which z-score is on record?
A: 1.16

Q: How did the z-score turn out when `O=c1c2cccnc2n(Cc2ccc(F)cc2)c(=O)n1Cc1ccco1` was run?
A: 0.9

Q: For `CCOc1ccc(C2CC(=O)Nc3nc(SC)[nH]c(=O)c32)cc1OC` (stereo not given), which z-score is on record?
A: -2.13

Q: `CCn1c(SCC(=O)Nc2c(C)cc(C)cc2C)nc2c(c1=O)SCC2` was tested. Which z-score did it give?
A: -0.71

Q: `CCOC(=O)c1sc2nc3c(c(-c4ccco4)c2c1N)CCC3` was tested. Which z-score did it give?
A: -2.78

Q: Which z-score does the source give for `C=CCN1C(=O)/C(=C/c2ccc(OC(=O)C34CC5CC(CC(C5)C3)C4)c(OC)c2)SC1=S` here?
A: -2.28

Q: How did the z-score turn out when `COC(=O)c1ccc(N2CSC3=C(C#N)C(c4ccc(Cl)cc4)CC(=O)N3C2)cc1` (stereo not given) was run?
A: 7.06 (active)

Q: `O=C1c2ccccc2C(Nc2ccc3c(c2)OCCO3)N1c1ccc(Cl)cc1` (stereo not given) was tested. Which z-score did it give?
A: 1.04

Q: For `COc1ccc(OC)c(C2CC(=O)N3CN(c4ccccc4OC)CSC3=C2C#N)c1` (stereo not given), which z-score is on record?
A: 3.41 (active)

Q: How did the z-score turn out when `Clc1ccc(N2CCCC2)nn1` was run?
A: 0.42

Q: For `CCN1CCCC1CNC(=O)c1sc2nc(C)cc(C)c2c1-n1cccc1` (stereo not given), which z-score is on record?
A: -0.15

Q: Which z-score does the source give for `CCOC(=O)c1c(CN(CC)CC)n(C)c2cc(Br)c(OC)cc12` here?
A: -0.02

Q: Which z-score does the source give for `O=C(O)c1cccc(N2C(=O)c3ccc4c5c(ccc(c35)C2=O)CC4)c1` here?
A: 8.86 (active)

Q: How did the z-score turn out when `COc1ccc(-c2n[nH]c3c2C(c2cccc(Br)c2)NC3=O)cc1` (stereo not given) was run?
A: 0.39

Q: `CC(C)n1c(=O)c2c3c(sc2n(Cc2ccccc2)c1=O)COC(C)(C)C3` was tested. Which z-score did it give?
A: -1.8

Q: With `O=C(c1cccnc1)N(c1cc2sc(=O)oc2c2ccccc12)S(=O)(=O)c1ccccc1` as the compound, how does the z-score read?
A: 12.3 (active)

Q: How did the z-score turn out when `CCOC(=O)C1=C(C)NC2=C(C(=O)c3ccccc32)C1c1cccc(F)c1` (stereo not given) was run?
A: -1.68

Q: Which z-score does the source give for `CCOC(=O)N1CCC(C(N)=O)CC1` here?
A: -0.86

Q: How did the z-score turn out when `CCc1cccc(-n2nnc(S(=O)(=O)c3ccc(C)cc3)c2C)c1` was run?
A: -0.89

Q: For `CCCCn1c(CCNC(=O)C(C)(C)C)nc2ccccc21`, which z-score is on record?
A: 0.64

Q: For `COC(=O)c1ccc([C@@H]2Nc3ccc(F)cc3[C@@H]3C=CC[C@@H]32)cc1`, which z-score is on record?
A: -0.78

Q: `Cn1c(=O)c2c(ncn2CC(=O)NCC2CCCO2)n(C)c1=O` (stereo not given) was tested. Which z-score did it give?
A: -1.02

Q: With `O=C(/C=C/c1ccc(-c2ccccc2[N+](=O)[O-])o1)Nc1cc(Cl)c(Cl)cc1Cl` as the compound, how does the z-score read?
A: 3.71 (active)

Q: For `Cc1ccc(Cn2c(=O)c(C#N)cc3c(=O)n4ccccc4nc32)cc1`, which z-score is on record?
A: -2.86

Q: With `COc1ccc(C2CC(=O)N3CN(c4ccccc4OC)CSC3=C2C#N)c(OC)c1` (stereo not given) as the compound, how does the z-score read?
A: 8.02 (active)

Q: How did the z-score turn out when `CCOC(=O)N1CCC(c2cc(=O)n(-c3ccccc3)[nH]2)CC1` was run?
A: 7.05 (active)

Q: How did the z-score turn out when `Cc1cc(C(=O)O)c2cc(Br)ccc2n1` was run?
A: -1.02

Q: For `CCOC(=O)C1=C(C)NC2=C(C(=O)c3ccccc32)C1c1ccc(OC(=O)c2ccccc2)cc1` (stereo not given), which z-score is on record?
A: 11.9 (active)

Q: For `Cc1c(C)c2cc3c4c(oc3c(C)c2oc1=O)CCCC4`, which z-score is on record?
A: 0.16

Q: `COC(=O)c1sc(=S)n(-c2ccc(Cl)cc2)c1C` was tested. Which z-score did it give?
A: -0.46

Q: For `O=C(CN1CCN(c2ccccn2)CC1)c1ccc2c(c1)CCN2`, which z-score is on record?
A: -2.4

Q: With `CC12CC3(C)CC(C)(C1)CC(C(=O)NC(C)(C)CO)(C2)C3` as the compound, how does the z-score read?
A: -1.12

Q: Which z-score does the source give for `CCC(C)NC(=O)C1=CC(c2cccs2)=NS(=O)(=O)N1C` (stereo not given) here?
A: -1.72

Q: Which z-score does the source give for `CC1CCCC(NC(=O)c2cc3c(s2)-c2ccccc2OC3)C1C` (stereo not given) here?
A: -0.62

Q: With `CC(C)CC(=O)Nc1ccc2nsnc2c1` as the compound, how does the z-score read?
A: -1.58

Q: With `CC(C)c1ccc(C2c3c([nH][nH]c3=O)CC(C)(O)C2C(=O)OCc2ccccc2)cc1` (stereo not given) as the compound, how does the z-score read?
A: -1.98

Q: Which z-score does the source give for `CC1=C(C(N)=O)C(c2cccc(O)c2)n2nc(SCc3ccccc3F)nc2N1` (stereo not given) here?
A: -0.38

Q: How did the z-score turn out when `Cc1nn(C(C)C(=O)NCc2ccco2)c(=O)c2cc3occc3n12` (stereo not given) was run?
A: -0.04

Q: How did the z-score turn out when `CCCCN(CC)C(=O)c1nn(C)c2c1COc1ccccc1-2` was run?
A: -1.21

Q: `Cc1ccc(C)c(C(=O)CSc2n[nH]c(-c3ccco3)n2)c1` was tested. Which z-score did it give?
A: 8.74 (active)

Q: `CC1CCN(c2cc(NCC(=O)O)c3c4c(onc24)-c2ccccc2C3=O)CC1` was tested. Which z-score did it give?
A: 13.8 (active)

Q: How did the z-score turn out when `COc1cccc(-c2cn3nc(C)sc3n2)c1` was run?
A: -1.51

Q: Which z-score does the source give for `COc1ccc(C2CC(=O)c3cc(-c4nc(-c5ccc(F)cc5)cs4)c(=O)[nH]c3C2)cc1` (stereo not given) here?
A: -1.13

Q: Which z-score does the source give for `N#Cc1c(-c2ccco2)cc(-c2ccc(Br)cc2)nc1N` here?
A: -0.1

Q: How did the z-score turn out when `Cc1nc(N)[nH]c(=O)c1Br` was run?
A: 0.46

Q: For `CC(C)C(=O)Nc1sc2c(c1C(=O)O)CCCC2`, which z-score is on record?
A: -2.62

Q: For `CCOC(=O)N1CCN(CC(O)COc2ccc(OC(F)(F)F)cc2)CC1` (stereo not given), which z-score is on record?
A: 11.1 (active)

Q: For `CCOCCOC(=O)C1=C(C)NC2=C(C(=O)CCC2)C1c1ccc(OC(C)=O)cc1` (stereo not given), which z-score is on record?
A: -0.12

Q: With `N#CC1=C2SCN(c3ccc(F)cc3)CN2C(=O)CC1c1ccc(Br)cc1` (stereo not given) as the compound, how does the z-score read?
A: 2.31

Q: `Cn1c(=O)n(CCc2ccccc2)c(=O)c2c3c(sc21)COC(C)(C)C3` was tested. Which z-score did it give?
A: -1.21

Q: With `COc1ccc(-c2noc(COc3cc(C)cc(C)c3C)n2)cc1OC` as the compound, how does the z-score read?
A: 1.44

Q: Which z-score does the source give for `O=C(O)C1C2CCC(O2)C1C(=O)N1CCN(c2ccccc2)CC1` (stereo not given) here?
A: -0.45

Q: With `CN1CSC2=C(C#N)C(c3ccc(Br)cc3)CC(=O)N2C1` (stereo not given) as the compound, how does the z-score read?
A: 1.4

Q: How did the z-score turn out when `N#Cc1c(N)nc2c(c1-c1ccco1)CCCC2` was run?
A: 19.4 (active)

Q: `O=C1c2cccc3cccc(c23)C(=O)N1c1cccc(O)c1` was tested. Which z-score did it give?
A: -0.15

Q: How did the z-score turn out when `Cc1nc2ncnn2c(Sc2ccc(N)cc2)c1C` was run?
A: 3.58

Q: With `COC(=O)C1=C(OC(=O)COc2ccccc2)c2ccccc2S(=O)(=O)N1C` as the compound, how does the z-score read?
A: -1.66

Q: With `Cc1ccc(NC(=O)CSc2nc(N)c3c4c(sc3n2)COC(C(C)C)C4)cc1` (stereo not given) as the compound, how does the z-score read?
A: -24.7

Q: `O=C(COc1ccc(Cl)cc1)Oc1ccc2ccccc2c1` was tested. Which z-score did it give?
A: -1.03

Q: How did the z-score turn out when `CCCc1c(C)nc2ncnn2c1Nc1ccc(CC)cc1` was run?
A: -2.22

Q: For `CCCCn1c2ccccc2c2nc3ccccc3nc21`, which z-score is on record?
A: 19.8 (active)

Q: How did the z-score turn out when `Cc1ccc(S(=O)(=O)c2nc(S(=O)(=O)c3ccccc3)sc2NCc2ccccn2)cc1` was run?
A: 0.49

Q: For `Cc1nc2c3ccccc3n3c(CCCC(=O)N4CCC(C(N)=O)CC4)nnc3n2n1`, which z-score is on record?
A: 0.97

Q: With `Cc1cc(OCC(=O)Oc2ccc(-n3cnnn3)cc2)cc(C)c1Cl` as the compound, how does the z-score read?
A: 0

Q: `O=C(CC1Oc2ccccc2NC1=O)NCc1ccco1` (stereo not given) was tested. Which z-score did it give?
A: -1.29

Q: Which z-score does the source give for `C#CCSc1nc2c(c(=O)[nH]1)C(c1ccc(OCCCC)cc1)CC(=O)N2` (stereo not given) here?
A: -1.04

Q: `Cc1cc(C)c2c(n1)nn1c(C)c(CCC(=O)NCCCN3CCCC3=O)c(C)nc21` was tested. Which z-score did it give?
A: -0.15

Q: For `COc1ccc(-c2ccc(Cc3nc(-c4ccc(OC)cc4)no3)cc2)cc1`, which z-score is on record?
A: -3.73

Q: With `Cn1c(=O)n(C)c2cc(CNC3CCCCC3)ccc21` as the compound, how does the z-score read?
A: -1.66

Q: For `CC1=Nc2ccccc2-c2nnc(SCc3ccccc3F)nc2O1`, which z-score is on record?
A: -1.63

Q: How did the z-score turn out when `CCC12CN3CC(CC)(CN(C1)C3c1cccc(N)c1)C2=O` (stereo not given) was run?
A: -0.44

Q: For `Cn1c(C(=O)N2CCC(C(=O)N3CCN(c4ccccc4)CC3)CC2)cc2sccc21`, which z-score is on record?
A: -0.7

Q: Which z-score does the source give for `O=C(CSCc1cnn(-c2ccccc2)c1-n1cccc1)Nc1ccc2c(c1)OCCO2` here?
A: -1.15

Q: How did the z-score turn out when `CC(C)CCNC(=O)C1CCC(CNc2c(N3CCC(C)CC3)c(=O)c2=O)CC1` (stereo not given) was run?
A: -0.9

Q: With `COc1ccc(C(=O)CC2(O)C(=O)N(C(C)C)c3ccccc32)c(OC)c1` (stereo not given) as the compound, how does the z-score read?
A: -1

Q: For `COc1ccc2cc3c(N)nn(C(=O)Cn4c(=O)oc5ccccc54)c3nc2c1`, which z-score is on record?
A: -0.84
